Inconclusive results are not listed. The source made the active and inactive calls. Unless noted, calls follow the shape of the dose curve; as a rule, active = well fitted curve in the direction sought with a large enough effect in the repeat runs; inconclusive = weak or mixed curves; inactive = no such curve, though single readings can be large; an effect the other way counts as inactive or inconclusive.
Legend:
[1] = qHTS assay for small molecule agonists of the p53 signaling pathway (AID 651631; calls by dose curve; also: nearly all actives have a fitted effect of over 15% in size; also: potency is read from the fitted curve at half-maximal effect)
In short: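 We treat p53RE-bla HCT-116 cells with compounds for 16 h at 37 °C, add LiveBLAzer B/G FRET substrate for 2 h at room temperature, and measure fluorescence intensity.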

[2] = qHTS assay for small molecule agonists of the p53 signaling pathway - cell viability (AID 651633; calls by dose curve;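 also: p53RE-bla HCT reporter cells with a stable beta-lactamase p53 reporter; series mostly up to about 83 µM; nearly all actives have a fitted effect of over 30% in size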)
In short: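 p53RE-bla cells were treated with compound for 16 hours at 37 C. Cytotoxicity was then measured as CellTiter-Glo luminescence after 30 min at room temperature.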

[3] = qHTS assay for small molecules that induce genotoxicity in human embryonic kidney cells expressing luciferase-tagged ATAD5 - cell viability (AID 651634; calls by dose curve; also: nearly all actives have a fitted effect of over 25% in size)
In short: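 Seeding of 2,000 HEK293T ATAD5-luciferase cells per well preceded pin-tool compound transfer. Plates sat 15.5 hr at 37C under 5% CO2, then fluorescence was read after 30 min with CellTiter-Fluor.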

[4] = qHTS assay for small molecule disruptors of the mitochondrial membrane potential - cell viability (AID 720634; calls by dose curve;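 also: human HepG2 liver cancer cells; series mostly up to about 83 µM; nearly all actives have a fitted effect of over 20% in size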)
In short: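 Measuring cytotoxicity alongside mitochondrial potential, the screen quantified ATP by luminescence in HepG2 cells after 1 hr compound incubation and a 30 min room-temperature CellTiter-Glo step.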

[5] = qHTS assay for small molecule disruptors of the mitochondrial membrane potential (AID 720635); also: potency is read from the fitted curve at half-maximal effect
In short: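 HepG2 cells exposed to compound 1 hr at 37C, then Mito-MPS dye 30 min. Ratio read of aggregate (540/590 nm) versus monomer (490/535 nm) fluorescence.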

[6] = qHTS assay to test for compound auto fluorescence at 590 nm (red) in HepG2 cells (AID 720674)
In short: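 Seeding: 2,000 HepG2 cells/well, MEM/10% FBS, overnight 37 C. Dosing: compound vs DMSO. Incubation: 1 hr, 37 C, 5% CO2. Read: fluorescence 540 ex/590 em, Rose Bengal sodium as red reference.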

[7] = qHTS assay to test for compound auto fluorescence at 535 nm (green) in HepG2 cells (AID 720675)
[8] = qHTS assay to test for compound auto fluorescence at 535 nm (green) in HEK293 cells (AID 720680)
[9] = qHTS assay to test for compound auto fluorescence at 460 nm (blue) in HEK293 cell free culture (AID 720681)
In short: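 Compounds were added to cell-free DMEM with 10% FBS and fluorescence read directly. The blue channel used 405 nm excitation and 460 nm emission, with triamterene as the reference fluorophore.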

[10] = qHTS assay to test for compound auto fluorescence at 535 nm (green) in HEK293 cell free culture (AID 720682)
In short: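 Green-channel intensity (Ex/Em 485/535 nm) was recorded from compound-treated wells containing only DMEM with 10% FBS. Fluorescein provided the equivalency standard.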

[11] = qHTS assay to test for compound auto fluorescence at 590 nm (red) in HEK293 cell free culture (AID 720683)
In short: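 Cell-free wells of DMEM with 10% FBS received compound, and intrinsic fluorescence was read at excitation/emission 540/590 nm. Values expressed as equivalence to Rose Bengal sodium.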

[12] = qHTS assay to test for compound auto fluorescence at 590 nm (red) in HepG2 cell free culture (AID 720684)
In short: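 Compounds are added to culture medium (MEM, 10% FBS) lacking cells, then fluorescence is read at excitation 540 nm, emission 590 nm, with Rose Bengal sodium as the equivalency standard.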

[13] = qHTS assay to test for compound auto fluorescence at 460 nm (blue) in HepG2 cell free culture (AID 720685)
In short: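 Compound (23 nL) or DMSO pinned into cell-free MEM with 10% FBS; blue fluorescence read at 405/460 nm excitation/emission, expressed as auto-fluorescence equivalency to triamterene.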

[14] = qHTS assay to test for compound auto fluorescence at 460 nm (blue) in HepG2 cells (AID 720687)
In short: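 HepG2 cells in MEM with 10% FBS, attached overnight at 37 C, were exposed to compound or DMSO for 1 hr at 37 C, 5% CO2. Blue fluorescence was read at 405/460 nm, with triamterene as reference fluorophore.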

[15] = target: Glucocorticoid receptor (Homo sapiens) (UniProt P04150); assay: qHTS assay to identify small molecule agonists of the glucocorticoid receptor (GR) signaling pathway (AID 720691; active = well fitted activation curve with a large enough effect in the signal ratio in the repeat runs, not every such curve was filed as active; the % refers to the signal ratio)
In short: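 Reporter read-out: fluorescence intensity following 2 h room-temperature LiveBLAzer B/G FRET substrate loading. Prior step: GR-bla HeLa cells held 4 h, then treated 18 h at 37 C.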

[16] = qHTS assay for small molecules that induce genotoxicity in human embryonic kidney cells expressing luciferase-tagged ATAD5 (AID 651632); also: nearly all actives have a fitted effect of over 15% in size
In short: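 Reporter cells (HEK293T) express luciferase-tagged ATAD5, a protein that accumulates after DNA damage. Treat 16 hr at 37C/5% CO2, add Amplite, wait 30 min at RT, and read luminescence.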

[17] = qHTS assay to test for compound auto fluorescence at 460 nm (blue) in HEK293 cells (AID 720678)
In short: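 Auto fluorescence in the blue band was quantified as triamterene equivalency. HEK293 cells were seeded at 2,000/well, dosed after a 4-5 hr attachment, and kept overnight at 37C before the 405/460 nm reading.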

[18] = qHTS assay to test for compound auto fluorescence at 590 nm (red) in HEK293 cells (AID 720679)
In short: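 Autofluorescence equivalency to Rose Bengal sodium, 540/590nm, in HEK293 cells exposed overnight to 23 nL compound per well.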

[19] = qHTS assay to test for compound auto fluorescence at 535 nm (green) in HepG2 cell free culture (AID 720686)
[20] = target: Glucocorticoid receptor (Homo sapiens) (UniProt P04150); assay: qHTS assay to identify small molecule antagonists of the glucocorticoid receptor (GR) signaling pathway (AID 720692; active = well fitted inhibition curve with a large enough effect in the signal ratio in the repeat runs, not every such curve was filed as active; the % refers to the signal ratio)
In short: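 Dexamethasone (5 nM final) stimulated a stably integrated GRE-beta-lactamase reporter in HeLa cells during 18 h co-incubation with compounds; signal was quantified as fluorescence intensity of B/G FRET substrate after 2 h.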
% is scaled to controls: 0 for no effect and ±100 for the full control effect.

Sequence of Glucocorticoid receptor (Homo sapiens) (P04150 whole entry, looked up): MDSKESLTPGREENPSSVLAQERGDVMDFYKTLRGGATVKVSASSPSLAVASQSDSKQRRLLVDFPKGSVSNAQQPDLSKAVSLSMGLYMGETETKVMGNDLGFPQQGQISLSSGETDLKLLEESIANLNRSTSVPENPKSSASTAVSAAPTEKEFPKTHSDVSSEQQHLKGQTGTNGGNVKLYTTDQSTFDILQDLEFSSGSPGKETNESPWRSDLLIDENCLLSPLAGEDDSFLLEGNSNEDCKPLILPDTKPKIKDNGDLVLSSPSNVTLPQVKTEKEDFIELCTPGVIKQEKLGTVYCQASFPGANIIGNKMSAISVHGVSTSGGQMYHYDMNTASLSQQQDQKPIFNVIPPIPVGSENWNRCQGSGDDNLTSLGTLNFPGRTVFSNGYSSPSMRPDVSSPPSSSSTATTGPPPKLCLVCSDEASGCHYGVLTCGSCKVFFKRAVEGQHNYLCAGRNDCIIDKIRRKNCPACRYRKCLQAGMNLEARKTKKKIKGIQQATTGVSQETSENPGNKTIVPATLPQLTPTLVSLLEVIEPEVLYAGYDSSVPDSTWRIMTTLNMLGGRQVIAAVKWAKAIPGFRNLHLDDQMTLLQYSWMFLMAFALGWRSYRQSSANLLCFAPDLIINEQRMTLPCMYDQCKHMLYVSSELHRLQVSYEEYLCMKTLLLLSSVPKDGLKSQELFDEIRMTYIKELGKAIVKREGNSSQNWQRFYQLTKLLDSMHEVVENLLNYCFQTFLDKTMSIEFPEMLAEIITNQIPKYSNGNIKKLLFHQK

CCCCCCCC(=O)OCCCCCC
inactive: Potency [1] | Potency [2] | Potency [3] | outcome [4] | Potency [5] | outcome [6] | outcome [7] | outcome [8] | Potency [9] | outcome [10] | outcome [11] | outcome [12] | Potency [13] | Potency [14] | Potency [15]

CC(=O)C(=O)CC(C)C
inactive: Potency [16] | Potency [2] | Potency [3] | outcome [4] | Potency [5] | outcome [6] | outcome [7] | Potency [17] | outcome [18] | outcome [8] | Potency [9] | outcome [10] | outcome [11] | outcome [12] | Potency [13] | outcome [19] | Potency [14] | Potency [15]

SCCc1cnccn1
inactive: Potency [2] | outcome [4] | Potency [5] | outcome [6] | outcome [7] | Potency [17] | outcome [18] | outcome [8] | Potency [9] | outcome [10] | outcome [11] | outcome [12] | outcome [19] | Potency [14] | Potency [15]
active: Potency [1] 61.1 µM

CCCOC(=O)c1c(Cl)c(Cl)c(Cl)c(Cl)c1C(=O)OCCC
inactive: Potency [16] | Potency [2] | Potency [3] | outcome [4] | outcome [6] | outcome [7] | Potency [17] | outcome [18] | outcome [8] | outcome [10] | outcome [11] | outcome [12] | Potency [13] | outcome [19] | Potency [14] | Potency [15] | Potency [20]
active: Potency [5] 61.1 µM

CC(C)N(C)C
inactive: Potency [1] | Potency [2] | Potency [3] | outcome [4] | outcome [6] | outcome [7] | Potency [17] | outcome [18] | outcome [8] | outcome [10] | outcome [11] | outcome [12] | Potency [13] | outcome [19] | Potency [14] | Potency [15] | Potency [20]

CC1CCCO1 (stereo not drawn)
inactive: Potency [1] | Potency [2] | Potency [3] | outcome [4] | outcome [6] | outcome [7] | Potency [17] | outcome [18] | outcome [8] | Potency [9] | outcome [10] | outcome [11] | outcome [12] | outcome [19] | Potency [14]

CN(C)CC/C=C1\c2ccccc2Sc2ccc(Cl)cc21
inactive: Potency [3] | outcome [4] | outcome [7] | Potency [17] | outcome [18] | outcome [10] | outcome [11] | outcome [12] | Potency [13] | outcome [19] | Potency [14] | Potency [15]
active: Potency [1] 15 µM

COc1ccc2nc(S(=O)Cc3ncc(C)c(OC)c3C)[nH]c2c1 (stereo not drawn)
inactive: Potency [16] | Potency [2] | Potency [3] | outcome [4] | Potency [5] | outcome [6] | outcome [7] | Potency [17] | outcome [18] | outcome [8] | outcome [10] | outcome [12] | Potency [13] | outcome [19] | Potency [14]

CCCCC(CC)COS(=O)(=O)O (stereo not drawn)
inactive: Potency [16] | Potency [2] | Potency [3] | outcome [4] | Potency [5] | outcome [6] | outcome [7] | Potency [17] | outcome [18] | outcome [8] | outcome [10] | outcome [11] | outcome [12] | Potency [13] | outcome [19] | Potency [14]

c1ccc(CNc2ncnc3c2ncn3C2CCCCO2)cc1 (stereo not drawn)
inactive: Potency [1] | Potency [2] | Potency [3] | outcome [4] | outcome [6] | outcome [7] | Potency [17] | outcome [18] | outcome [8] | Potency [9] | outcome [10] | outcome [11] | outcome [12] | Potency [13] | outcome [19] | Potency [14] | Potency [15]

C1=CCC2CC=CC2C1 (stereo not drawn)
inactive: Potency [1] | Potency [2] | Potency [3] | outcome [4] | outcome [6] | outcome [7] | outcome [18] | outcome [8] | Potency [9] | outcome [10] | outcome [11] | outcome [12] | Potency [13] | Potency [14] | Potency [15] | Potency [20]

CC(C)c1ccc(C(=O)N=C(N)N)cc1S(C)(=O)=O
inactive: Potency [16] | Potency [2] | Potency [3] | outcome [4] | Potency [5] | outcome [6] | outcome [7] | outcome [8] | Potency [9] | outcome [10] | outcome [11] | outcome [12] | outcome [19] | Potency [14] | Potency [15] | Potency [20]

CC(C)(C)C1(CCc2ccc(Cl)cc2)CO1 (stereo not drawn)
active: Potency [5] 19.3 µM
inactive: Potency [16] | Potency [2] | Potency [3] | outcome [4] | outcome [6] | outcome [7] | Potency [9] | outcome [10] | outcome [12] | Potency [13] | Potency [14]

COC1CCC=CO1 (stereo not drawn)
inactive: Potency [16] | Potency [2] | Potency [3] | outcome [4] | Potency [5] | outcome [7] | Potency [17] | outcome [18] | outcome [8] | Potency [9] | outcome [10] | outcome [11] | outcome [12] | outcome [19] | Potency [14]

CSCC[C@H](NC(=O)[C@H](Cc1c[nH]c2ccccc12)NC(=O)CCNC(=O)OC(C)(C)C)C(=O)N[C@@H](CC(=O)O)C(=O)N[C@@H](Cc1ccccc1)C(N)=O
inactive: Potency [16] | Potency [2] | outcome [4] | Potency [5] | outcome [7] | Potency [17] | outcome [8] | Potency [9] | outcome [10] | outcome [11] | outcome [12] | outcome [19] | Potency [14] | Potency [15] | Potency [20]

CCCCCCCCCCCCCOC(=O)CCSCCC(=O)OCCCCCCCCCCCCC
inactive: Potency [16] | Potency [2] | Potency [3] | outcome [4] | fluorescence, relative to Rose Bengal [6] 0.06% [at 18.6 µM] | fluorescence, % of fluorescein control [7] -0.0137% [at 18.6 µM] | fluorescence, % of triamterene [17] 0.0236% [at 18.6 µM] | fluorescence, % of fluorescent control [18] 0.358% [at 18.6 µM] | fluorescence, % of fluorescein [8] -0.0169% [at 18.6 µM] | fluorescence, % of fluorescent control [9] -0.0348% [at 18.6 µM] | activity change [10] 0.0335% [at 18.6 µM] | fluorescence, % of Rose Bengal [12] -0.0106% [at 18.6 µM] | fluorescence, % of fluorescein control [19] -0.0124% [at 18.6 µM] | fluorescence, % of fluorescent control [14] -0.106% [at 18.6 µM]

— PubChem BioAssay (Tox21)
